Screening results from PubChem.
Compounds with a hit are over-represented: about 4.2% of the library has one in this group of screens.
TRPV1 ag: HTS Assay for Compounds that Act as Agonists of the Vanilloid Receptor 1. Transient receptor potential cation channel subfamily V member 1 (Homo sapiens), Q8NER1. TRPV1-expressing cells, Fluo-8 calcium influx, agonist mode. activation, % at 8.33 µM. 320,000 tested, 0.19% active. AID 540275, 2011; in the data active = activation above about 80%; inconclusive = between about 30% and that limit; also: 0% is about no effect
Target sequence (Q8NER1 whole entry, looked up): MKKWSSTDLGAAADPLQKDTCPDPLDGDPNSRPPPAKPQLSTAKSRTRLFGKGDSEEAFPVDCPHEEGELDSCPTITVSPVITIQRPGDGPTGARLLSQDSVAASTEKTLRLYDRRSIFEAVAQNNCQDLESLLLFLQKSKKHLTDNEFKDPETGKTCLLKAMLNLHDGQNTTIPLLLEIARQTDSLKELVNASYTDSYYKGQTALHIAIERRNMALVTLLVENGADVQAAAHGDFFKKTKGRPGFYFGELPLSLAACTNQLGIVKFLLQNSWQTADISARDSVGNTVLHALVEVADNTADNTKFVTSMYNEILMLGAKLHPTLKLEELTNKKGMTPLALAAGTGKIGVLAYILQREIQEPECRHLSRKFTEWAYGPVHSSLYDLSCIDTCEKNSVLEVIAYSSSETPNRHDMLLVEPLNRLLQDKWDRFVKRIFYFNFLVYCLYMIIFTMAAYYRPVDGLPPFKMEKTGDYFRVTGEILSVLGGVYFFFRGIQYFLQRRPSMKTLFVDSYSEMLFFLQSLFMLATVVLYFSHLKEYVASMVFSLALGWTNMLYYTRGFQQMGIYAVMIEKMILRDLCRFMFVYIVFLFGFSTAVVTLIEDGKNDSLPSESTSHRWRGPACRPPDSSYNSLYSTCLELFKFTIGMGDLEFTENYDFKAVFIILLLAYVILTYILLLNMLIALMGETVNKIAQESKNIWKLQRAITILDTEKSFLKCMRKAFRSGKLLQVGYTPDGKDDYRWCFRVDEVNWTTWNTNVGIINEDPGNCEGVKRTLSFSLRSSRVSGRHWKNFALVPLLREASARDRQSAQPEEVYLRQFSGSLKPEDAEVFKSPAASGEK
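Cells expressing TRPV1 were dye-loaded with Fluo-8 and read kinetically: 10 s baseline, 3 min after compound (agonist portion), then 2 min after EC20 capsaicin (allosteric enhancer portion). Calcium-bound dye fluorescence at 480/520 nm.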
D1 agonist: Allosteric Agonists of the Human D1 Dopamine Receptor: qHTS. activation, % at 2 µM. AID 504660, 2011. D(1A) dopamine receptor (Homo sapiens), P21728. 360,000 tested, 1% active. HEK293 T-REx D1 cells, calcium flux, agonist mode; in the data active = activation above about 30%; also: 0% is about no effect
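Tetracycline-induced HEK293 TREx D1 cells, force-coupled to calcium signalling, were dye-loaded with a no-wash calcium kit. Compound was pin-added after a 10 s baseline. Fluorescence was read kinetically at 1 cycle/s for 180 s, with calcium rises flagged as agonism.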
TRPV1 PAM: HTS Assay for Compounds that Act as Potentiators of the Vanilloid Receptor 1. Transient receptor potential cation channel subfamily V member 1 (Homo sapiens), Q8NER1. TRPV1-expressing cells, Fluo-8 calcium influx, capsaicin EC20 potentiation. potentiation, % at 8.33 µM. 320,000 tested, 0.02% active; in the data active = potentiation above about 80%; inconclusive = between about 30% and that limit; also: 0% is about no effect
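TRPV1-expressing cells were cultured overnight at 35.5C and loaded with Fluo-8 calcium dye for 40 to 90 min at room temperature. After a 10 s baseline, compound was added and calcium influx was read kinetically for 3 min (ex 480/em 520 nm).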
D1 antagonist: Antagonist of Human D 1 Dopamine Receptor: qHTS; 360,000 tested, 3.2% active; D(1A) dopamine receptor (Homo sapiens), P21728; activity change, negative = inhibition, % at 10 µM; AID 504652, 2011; HEK293 TREx D1 cells, calcium flux, dopamine EC80; hits give low values; in the data active = activity change below about -30%; also: % is scaled to controls: 0 for no effect and ±100 for the full control effect
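After overnight tetracycline induction at 30 C, force-coupled D1 HEK293 cells took up a no-wash calcium dye at room temperature. Compounds were added and monitored 180 s, and the response to EC80 dopamine was then recorded.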
D1 potentiator: Potentiators of Human D1 Dopamine Receptor: qHTS | HEK293 TREx D1 cells, calcium flux, dopamine EC20 potentiation | D(1A) dopamine receptor (Homo sapiens), P21728 | 360,000 tested, 0.036% active | potentiation, % at 10 µM | AID 504651, 2011; in the data active = potentiation above about 30%; also: 0% is about no effect
* marks the source's active call; other numbers are inactive results; ? = inconclusive; . = not tested or not shown.

SMILES | TRPV1 ag | D1 agonist | TRPV1 PAM | D1 antagonist | D1 potentiator
COc1cccc(/C=C/c2nc(C#N)c(N3CCCCC3)o2)c1 | . | 0 | . | -11 | 3
COc1ccc(F)cc1S(=O)(=O)N1CCCC(C)C1 (stereo unspecified) | 1 | 0 | 4 | 5 | -5
CCCOc1ccc(C(=O)N(Cc2ccccc2Cl)C2CCS(=O)(=O)C2)cc1 (stereo unspecified) | . | 1 | . | 12 | -3
COc1ccc(-n2nc([N+](=O)[O-])c(=NCCc3ccc(C)cc3)n2O)cc1 | -1 | 1 | 8 | -9 | -2
O=C(NCc1ccccc1Cl)c1cc2ccccc2oc1=O | 2 | 0 | 5 | 15 | -3
O=C(COC(=O)C1CCN(S(=O)(=O)c2cccs2)CC1)Nc1ccccc1 | 1 | 8 | -2 | -11 | -7
COC(=O)c1ccc(NC(=O)CC2C(=O)N(c3cccc(OC)c3)C(=O)N2C(C)C)cc1 (stereo unspecified) | . | -1 | . | -32* | -3
CCOC(=O)CC(=O)CSc1nc(-c2cccnc2)ccc1C#N | -2 | 34* | 2 | 2 | -3
COc1ccc(Cl)cc1NC(=O)c1ccccc1C | 10 | 1 | -14 | -44* | -18
Cc1cc2c(c(=O)n1CCc1ccccc1)C(C(C)C)C(C#N)=C(N)O2 (stereo unspecified) | -2 | 3 | 5 | -32* | -12
COc1ccccc1N/C(N)=N/c1nc(CSc2nc3ccccc3s2)cc(=O)[nH]1 | 0 | 5 | 7 | -31* | 4
Cc1ccc(NC(=O)C(=O)NCc2ccco2)cc1 | . | -3 | . | -31* | -2
CC(C)(C)NC(=O)c1oc2ccccc2c1COc1ccccc1 | -7 | 31* | 29 | 7 | 6
CN1C/C(=C\c2ccc(N3CCOCC3)cc2)C(=O)/C(=C/c2ccc(N3CCOCC3)cc2)C1 | 22 | 46* | -8 | 8 | -4
Cc1ccc(C(C)(C)C)cc1S(=O)(=O)Nc1cccc(C(=O)N2CCN(c3ccccn3)CC2)c1 | -9 | 33* | 19 | 3 | 3
Cc1ccc(NC(=O)c2ccccc2NS(=O)(=O)c2ccc(Cl)s2)cc1 | 0 | 26 | ? | -44* | 0
O=C(Nc1cccc(CNCCc2c[nH]c3ccccc23)c1)c1ccccc1Cl | 1 | 32* | 3 | -41* | -7
CC(C)(C)OC(=O)N1CCC(c2c(C(=O)NCCN3CCC(Cc4ccccc4)CC3)cnn2-c2cccc(Cl)c2)CC1 | . | 21 | . | 4 | 4
Clc1c(CSc2nc3ccccc3o2)nc2sccn12 | -3 | 2 | -36 | -14 | -2
O=C(c1ccccc1)c1ccc(OCCCCN2CCCCC2)cc1 | 1 | 11 | 2 | 3 | -3
COC(=O)c1cc(NC(=O)Cc2ccccc2[N+](=O)[O-])cc(C(=O)OC)c1 | 83* | 2 | -8 | 13 | 7
COc1ccc(/C=N/NC(=O)CCCOc2ccc(Cl)cc2Cl)cc1 | ? | 3 | -33 | -32* | -6
CC(C)(C)n1nnnc1C(c1cccnc1)N1CCN(c2ccccc2)CC1 (stereo unspecified) | 3 | 2 | 0 | 21 | -3
Clc1ccc(-c2csc(=Nc3ccccc3)n2Cc2ccc3c(c2)OCO3)cc1 | . | -1 | . | 14 | -2
Cc1ccc(Cl)cc1NC(=O)NCc1cccn1Cc1ccc(F)cc1 | . | 0 | . | 2 | -3
SMILES | TRPV1 ag | D1 agonist | TRPV1 PAM | D1 antagonist | D1 potentiator
CCCCCCN1C=C/C(=C\C=C(C#N)C#N)c2ccccc21 | -3 | 5 | -9 | -4 | -2
CC(=O)c1cccc(NC(=O)CCn2nc(C)c(S(=O)(=O)N3CCCCC3)c2C)c1 | . | 2 | . | -5 | 0
Cc1ccc(-c2cc(-c3ccccc3)c(C#N)c(SCC(O)CS(=O)(=O)Cc3ccccc3)n2)cc1 (stereo unspecified) | . | 11 | . | -39* | 1
CC(C)Cc1nc(C(N)=O)c2[nH]c(=O)n(-c3ccc(F)cc3)c2n1 | -2 | 1 | -11 | 6 | -2
O=C1c2cccnc2C(Nc2ccccc2Br)N1Cc1ccco1 (stereo unspecified) | -1 | -3 | ? | -53* | 7
COc1cccc(C2c3c(-c4ccccc4O)n[nH]c3C(=O)N2CCc2ccc(OC)c(OC)c2)c1 (stereo unspecified) | . | -2 | . | 6 | 0
COc1cccc(C2C(C(=O)Nc3ccccc3OC)=C(C)Nc3nc4ccccc4n32)c1 (stereo unspecified) | . | -1 | . | 9 | 4
CS(=O)(=O)N1CCc2cc(C(=O)Nc3ccc(Br)cc3)ccc21 | 88* | 10 | -7 | -3 | -10
COc1ccc(OCC(O)CNCCOc2ccccc2OC)c(C(C)(C)C)c1 (stereo unspecified) | -2 | 59* | 8 | 16 | 0
Cc1c(C(=O)OCCOc2ccccc2)[nH]c2c1C(=O)CC(c1ccccc1Cl)C2 (stereo unspecified) | . | 10 | . | -1 | -2
N#Cc1ccc(-c2nc3ccc(Br)cc3c(=O)n2O)cc1 | -5 | 3 | 23 | 6 | 5
CC(=O)NCCNC(=O)c1ccc2c(=O)n(CCc3ccccc3)c(=O)[nH]c2c1 | . | 0 | . | -67* | -2
CCOC(=O)N1CCC(N2CCN(S(=O)(=O)c3ccc(OC)cc3)CC2)CC1 | 6 | 13 | -9 | -36* | -4
Cc1cccc(C2(c3cccc(C)c3)CC2C(=O)Nc2ccc([N+](=O)[O-])cc2O)c1 (stereo unspecified) | 10 | 12 | 11 | -33* | -5
COc1ccc(N(C(=O)CNC(=O)c2cccs2)C(C(=O)NCC2CCCO2)c2ccccc2)cc1OC (stereo unspecified) | -3 | 2 | 9 | -55* | -4
O=C(OCCN1CCN(C2=NS(=O)(=O)c3ccccc32)CC1)c1cccc(Br)c1 | 1 | 4 | 25 | 12 | -9
CN(C)c1ccc(C(CNC(=O)c2ccc(C(C)(C)C)cc2)N2CCCC2)cc1 (stereo unspecified) | . | 38* | . | -9 | 3
c1ccc(Cc2noc(CN3CCN(C4CCc5ccccc5C4)CC3)n2)cc1 (stereo unspecified) | 8 | 32* | 11 | 1 | 5
O=C1c2cccc3c([N+](=O)[O-])ccc(c23)C(=O)N1c1nccs1 | 0 | -1 | 2 | . | -3
Cc1ccccc1-c1noc(-c2ccccc2OCC(=O)Nc2cccc([N+](=O)[O-])c2)n1 | . | 1 | . | 1 | -3
O=C(NNC(=O)c1ccc2c(=O)n3c(nc2c1)CCC3)c1ccc(Cl)cc1 | 2 | 3 | -5 | -14 | -1
CCCCSc1nc(O)cc(=O)n1CC | 0 | 38* | 5 | -9 | -2
